Experimental data as given in PubChem BioAssay AID1159580 (chemical genetic matrix, 2015).
About 2,000 (36%) of roughly 5,500 compounds were called active. Another 18% or so got no clear call; they are omitted. Rule as the data show it: active = normalized growth mostly below about 0.91 (no sharp cut-off); inconclusive = no clear call, values can overlap the other calls; inactive = mostly above about 0.92. Some of the results follow.

Test: chemical genetic growth profiling, strain panel (AID 1159580);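 also: tested at 20 µM; growth read once vehicle control cultures reached saturation at 30 °C; 1 = growth at the plate median or of vehicle wells; lower values mean less growth of the strain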
Conditions: S. cerevisiae deletion strains, growth OD
[1] = locus YHR030C, strain SLT2, active compounds read low
[2] = locus YHR079C, strain IRE1, active compounds read low
[3] = locus YJL095W, strain BCK1, active compounds read low
[4] = locus YJR066W, strain TOR1, active compounds read low
[5] = locus YLR113W, strain HOG1, active compounds read low
[6] = locus YNL183C, strain NPR1, active compounds read low
[7] = locus YOR231W, strain MKK1, active compounds read low
[8] = locus YPL256C, strain CLN2, active compounds read low

Measured: normalized growth

CCC(COC(=O)c1cc(OC)c(OC)c(OC)c1)(c1ccccc1)N(C)C (stereo unspecified)
inactive: locus YAL021C, strain ccr4, active compounds read low 0.969 | locus YAL026C, strain drs2, active compounds read low 0.994 | locus YAL030W, strain snc1, active compounds read low 0.985 | locus YBL061C, strain skt5, active compounds read low 0.993 | locus YBR009C, strain hhf1, active compounds read low 1.01 | locus YBR023C, strain chs3, active compounds read low 0.98 | locus YBR171W, strain sec66, active compounds read low 0.961 | locus YBR231C, strain swc5, active compounds read low 0.985 | locus YBR279W, strain paf1, active compounds read low 0.975 | locus YCL011C, strain gbp2, active compounds read low 0.969 | locus YCL016C, strain dcc1, active compounds read low 0.99 | locus YCL061C, strain MRC1, active compounds read low 0.987 | locus YCL069W, strain vba3, active compounds read low 0.988 | locus YCR088W, strain abp1, active compounds read low 0.979 | locus YDL005C, strain med2, active compounds read low 0.977 | locus YDL040C, strain nat1, active compounds read low 0.978 | locus YDR001C, strain nth1, active compounds read low 0.974 | locus YDR069C, strain doa4, active compounds read low 0.992 | locus YDR137W, strain rgp1, active compounds read low 0.925 | locus YDR159W, strain sac3, active compounds read low 0.986 | locus YDR195W, strain ref2 0.984 | locus YDR297W, strain sur2, active compounds read low 0.971 | locus YDR334W, strain swr1, active compounds read low 0.938 | locus YDR335W, strain msn5, active compounds read low 0.969 | locus YDR392W, strain spt3, active compounds read low 0.753 | locus YEL003W, strain gim4, active compounds read low 0.967 | locus YEL037C, strain rad23, active compounds read low 0.983 | locus YEL061C, strain CIN8 (second series), active compounds read low 0.985 | locus YER015W, strain faa2, active compounds read low 0.986 | locus YER016W, strain bim1, active compounds read low 0.983 | locus YER111C, strain swi4, active compounds read low 0.983 | locus YER155C, strain BEM2 (second series), active compounds read low 0.97 | locus YFR010W, strain ubp6, active compounds read low 0.984 | locus YGL167C, strain pmr1, active compounds read low 0.976 | locus YGL173C, strain kem1, active compounds read low 0.985 | locus YGL227W, strain vid30, active compounds read low 0.99 | locus YGL240W, strain doc1, active compounds read low 0.972 | locus YGL253W, strain hxk2, active compounds read low 0.994 | locus YHR013C, strain ard1, active compounds read low 0.937 | locus YHR027C, strain rpn1, active compounds read low 0.969 | [1] 0.976 | [2] 0.985 | locus YHR142W, strain chs7, active compounds read low 0.952 | locus YJL092W, strain hpr5, active compounds read low 0.973 | locus YJL095W, strain BCK1 (second series), active compounds read low 0.981 | [3] 0.98 | locus YJL115W, strain asf1, active compounds read low 0.957 | locus YJL129C, strain trk1, active compounds read low 0.938 | locus YJL154C, strain vps35, active compounds read low 0.979 | locus YJL164C, strain tpk1, active compounds read low 0.966 | locus YJL166W, strain qcr8, active compounds read low 0.969 | locus YJL187C, strain SWE1, active compounds read low 0.988 | [4] 0.924 | locus YKL160W, strain elf1, active compounds read low 0.959 | locus YKR026C, strain gcn3, active compounds read low 0.983 | locus YKR091W, strain srl3, active compounds read low 0.976 | locus YLL001W, strain dnm1, active compounds read low 0.985 | locus YLL026W, active compounds read low 0.975 | locus YLL041C, strain sdh2, active compounds read low 0.964 | locus YLR027C, strain aat2, active compounds read low 0.974 | [5] 0.995 | locus YLR221C, strain rsa3, active compounds read low 0.951 | locus YLR258W, strain gsy2, active compounds read low 0.991 | locus YLR262C, strain YPT6 (second series), active compounds read low 0.933 | locus YLR320W, strain mms22, active compounds read low 0.942 | locus YLR342W, strain FKS1, active compounds read low 0.983 | locus YLR357W, strain rsc2, active compounds read low 0.966 | locus YLR370C, strain arc18, active compounds read low 0.997 | locus YLR384C, strain iki3, active compounds read low 0.976 | locus YML120C, strain ndi1, active compounds read low 0.957 | locus YMR058W, strain fet3, active compounds read low 0.979 | locus YMR125W, strain sto1, active compounds read low 0.97 | locus YMR129W, active compounds read low 0.978 | locus YMR205C, strain PFK2, active compounds read low 1.02 | locus YMR231W, strain pep5, active compounds read low 0.999 | locus YNL071W, strain lat1, active compounds read low 0.921 | [6] 0.939 | locus YNL209W, strain ssb2, active compounds read low 0.98 | locus YNL248C, strain rpa49, active compounds read low 0.945 | locus YNL322C, strain KRE1 (second series), active compounds read low 0.972 | locus YNR049C, strain mso1, active compounds read low 0.973 | locus YOR001W, strain rrp6, active compounds read low 0.913 | locus YOR070C, strain gyp1, active compounds read low 0.978 | locus YOR080W, strain dia2, active compounds read low 0.977 | locus YOR083W, strain WHI5, active compounds read low 0.952 | locus YOR106W, strain vam3, active compounds read low 0.957 | [7] 0.988 | locus YOR265W, strain rbl2, active compounds read low 0.976 | locus YOR270C, strain vph1, active compounds read low 0.955 | locus YOR290C, strain snf2, active compounds read low 0.925 | locus YPL051W, strain arl3, active compounds read low 0.954 | locus YPL078C, strain atp4, active compounds read low 0.946 | locus YPL106C, strain sse1, active compounds read low 0.941 | locus YPL240C, strain hsp82, active compounds read low 0.961 | [8] 0.966

COc1cc(C(=O)Oc2c(Cl)cc(Cl)cc2C=Nc2ccc([N+](=O)[O-])cc2C#N)cc(OC)c1OC
inactive: locus YAR019C, strain CDC15, active compounds read low 0.988 | locus YBL105C, strain PKC1, active compounds read low 0.972 | locus YBR135W, strain CKS1, active compounds read low 0.969 | locus YBR136W, strain MEC1, active compounds read low 0.988 | locus YBR160W, strain CDC28, active compounds read low 0.974 | locus YDL017W, strain CDC7, active compounds read low 0.974 | locus YDL028C, strain MPS1, active compounds read low 0.977 | locus YDL101C, strain DUN1, active compounds read low 0.987 | locus YDL108W, strain KIN28, active compounds read low 0.982 | locus YDL132W, strain cdc53, active compounds read low 0.967 | locus YDR052C, strain DBF4, active compounds read low 0.989 | locus YDR054C, strain cdc34, active compounds read low 0.968 | locus YDR226W, strain ADK1, active compounds read low 0.978 | locus YFL009W, strain cdc4, active compounds read low 0.961 | locus YFL029C, strain CAK1, active compounds read low 0.983 | locus YFR003C, strain YPI1, active compounds read low 0.975 | locus YFR028C, strain CDC14, active compounds read low 0.973 | locus YIL147C, strain SLN1, active compounds read low 0.979 | locus YJL128C, strain PBS2, active compounds read low 0.928 | locus YJR016C, strain ILV3, active compounds read low 0.986 | locus YJR066W, strain TOR1 (second series), active compounds read low 0.812 | locus YKL193C, strain SDS22, active compounds read low 0.965 | locus YMR001C, strain CDC5, active compounds read low 0.98 | locus YMR277W, strain FCP1, active compounds read low 0.97 | locus YNL006W, strain LST8, active compounds read low 0.991 | locus YNL161W, strain CBK1, active compounds read low 0.98 | locus YNL207W, strain RIO2, active compounds read low 0.981 | locus YNL222W, strain SSU72, active compounds read low 0.975 | locus YOL078W, strain AVO1, active compounds read low 0.975 | locus YOR329C, strain SCD5, active compounds read low 0.971 | locus YPL209C, strain IPL1, active compounds read low 0.976 | locus YPR025C, strain CCL1, active compounds read low 0.963 | locus YPR106W, strain ISR1, active compounds read low 0.971 | locus YPR111W, strain DBF20, active compounds read low 0.945 | strain NNK1, active compounds read low 0.979 | strain TSCII, active compounds read low 0.98
active: locus YDL214C, strain PRR2, active compounds read low 0.56 | locus YDR477W, strain SNF1, active compounds read low 0.598 | locus YER123W, strain YCK3, active compounds read low 0.352 | locus YER133W, strain GLC7, active compounds read low 0.553 | locus YFR019W, strain FAB1, active compounds read low 0.593 | locus YGR040W, strain KSS1, active compounds read low 0.622 | locus YGR052W, strain FMP48, active compounds read low 0.508 | locus YGR092W, strain DBF2, active compounds read low 0.302 | [1] 0.324 | [2] 0.371 | locus YHR082C, strain KSP1, active compounds read low 0.497 | locus YHR205W, strain SCH9, active compounds read low 0.429 | [3] 0.408 | locus YJL157C, strain FAR1, active compounds read low 0.565 | [4] 0.366 | locus YKL048C, strain ELM1, active compounds read low 0.765 | locus YKL067W, strain YNK1, active compounds read low 0.558 | locus YKL101W, strain HSL1, active compounds read low 0.654 | locus YKL203C, strain TOR2, active compounds read low 0.678 | [5] 0.458 | locus YLR133W, strain CKI1, active compounds read low 0.543 | locus YLR403W, strain SFP1, active compounds read low 0.439 | locus YML070W, strain DAK1, active compounds read low 0.544 | locus YMR205C, strain PFK2 (second series), active compounds read low 0.59 | locus YNL020C, strain ARK1, active compounds read low 0.503 | [6] 0.465 | locus YNL307C, strain MCK1 (second series), active compounds read low 0.5 | locus YOL136C, strain PFK27, active compounds read low 0.492 | locus YOR061W, strain CKA2, active compounds read low 0.439 | locus YOR119C, strain RIO1, active compounds read low 0.549 | [7] 0.46 | locus YPL031C, strain PHO85, active compounds read low 0.572 | locus YPL153C, strain RAD53, active compounds read low 0.581 | locus YPL204W, strain HRR25, active compounds read low 0.548 | [8] 0.431
